Screens: PubChem, National Center for Advancing Translational Sciences (NCATS)
Mito fusion act: mitochondrial division inhibition or fusion activation; S. cerevisiae fusion-defective mutant growth rescue, CellTiterGlo 48 h; Potency, µM (doses to about 46.1 µM), for the others: at the top dose growth rescue (activation), usual class: activators; 320,000 tested, 0.23% active; active means well fitted activation curve with a large enough effect; inconclusive means small, poorly fitted or top-dose-only effect; inactive means no such curve, though single readings can be large or run the other way; further: potency means the concentration at half of the fitted maximal effect; % of control where 0% means no effect; nearly all actives have a fitted effect of over 45% in size
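Read-out: ATP-based luminescence (CellTiterGlo, 10 min ambient) reporting growth of fusion-defective ts yeast after 48 hours at 37C on glycerol/ethanol YPEG medium in the presence of compound.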
MBNL1 CUG block: blocks human MBNL1 binding to CUG repeat RNA; Q9NR56; TR-FRET MBNL1-His/biotin-(CUG)12 binding, 665/545 ratio; Potency, µM (doses to about 57.5 µM), without a hit: at the top dose activity change, negative = inhibition, usual class: inhibitors; 280,000 tested, 0.036% active; active means well fitted inhibition curve with a large enough effect in the signal ratio, with a control signal flat, not every such curve was filed as active; inconclusive means small, poorly fitted or top-dose-only effect, or effect the other way, or a change in a side signal; inactive means no such curve, though single readings can be large or run the other way; the % refers to the signal ratio; further: potency means the concentration at half of the fitted maximal effect; on the % scale 0 is the no-effect control and ±100 the full control effect
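Inhibition of protein-RNA binding appears as loss of TR-FRET between terbium anti-His antibody on MBNL1-His and streptavidin-XL665 on biotin-(CUG)12. Activity is normalized to buffer-only and uninhibited-complex controls.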
uPA generation: inhibitors of cell surface uPA generation | Potency, µM (top dose mostly 38.3 µM), without a hit: at the top dose activity change, negative = inhibition, usual class: inhibitors | 330,000 tested, 0.31% active | AID 540303 | cell surface uPA generation assay, qHTS; active means well fitted inhibition curve with a large enough effect; inconclusive means small, poorly fitted or top-dose-only effect; inactive means no such curve, though single readings can be large or run the other way; tested in mouse RAW 264.7 cells; further: potency means the concentration at half of the fitted maximal effect; on the % scale 0 is the no-effect control and ±100 the full control effect; nearly all actives have a fitted effect of over 55% in size
CtBP-E1A inh: CtBP/E1A binding inhibition; AlphaScreen GST-E1A/His-CtBP binding, 1536-well; stronger effect = lower value; activity change, % (concentration not given with the values); 340,000 tested, 0.49% active; further: on the % scale 0 is the no-effect control and ±100 the full control effect
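Steps: dispense buffer (Tris pH 8.0, NaCl 300 mM, TCEP 1 mM, BSA, Tween 20); add 5X protein mix (GST-E1A, His-CtBP, 125 nM each); pin 23 nL compound; 2 h at 37 °C, dark; add 5X beads (50 ug/mL); 1 h; read.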
Six1-Eya2 blk: blocks human Six1 binding to Eya2; Q15475+O00167; AlphaScreen GST-Six1/His-Eya2 binding, biochemical; stronger effect = lower value; activity change, % (no concentration beside the values); 360,000 tested, 0.56% active; AID 651725; further: on the % scale 0 is the no-effect control and ±100 the full control effect
Target sequence (O00167 whole entry, looked up): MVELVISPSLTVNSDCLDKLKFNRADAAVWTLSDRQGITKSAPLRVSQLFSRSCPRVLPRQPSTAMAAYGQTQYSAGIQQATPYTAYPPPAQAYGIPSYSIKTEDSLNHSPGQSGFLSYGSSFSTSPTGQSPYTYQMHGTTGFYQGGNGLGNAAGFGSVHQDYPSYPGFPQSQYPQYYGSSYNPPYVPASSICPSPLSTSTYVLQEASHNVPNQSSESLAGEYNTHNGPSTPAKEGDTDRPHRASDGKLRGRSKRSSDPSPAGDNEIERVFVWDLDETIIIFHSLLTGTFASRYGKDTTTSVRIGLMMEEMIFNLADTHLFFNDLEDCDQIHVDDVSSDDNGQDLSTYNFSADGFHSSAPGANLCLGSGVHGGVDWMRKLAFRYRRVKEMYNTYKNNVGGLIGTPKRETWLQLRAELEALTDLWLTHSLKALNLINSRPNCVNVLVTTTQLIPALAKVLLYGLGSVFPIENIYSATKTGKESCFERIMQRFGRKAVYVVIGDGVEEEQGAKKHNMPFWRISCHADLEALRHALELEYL
Target sequence (Q15475 whole entry, looked up): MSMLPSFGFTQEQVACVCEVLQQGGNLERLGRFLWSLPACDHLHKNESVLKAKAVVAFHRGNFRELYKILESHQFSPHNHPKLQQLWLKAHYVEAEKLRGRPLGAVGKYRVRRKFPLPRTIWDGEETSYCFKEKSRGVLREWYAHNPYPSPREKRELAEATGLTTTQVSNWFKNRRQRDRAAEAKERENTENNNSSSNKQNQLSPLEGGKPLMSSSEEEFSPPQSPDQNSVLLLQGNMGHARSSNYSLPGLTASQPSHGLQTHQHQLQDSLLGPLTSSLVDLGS
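Homogeneous AlphaScreen proximity assay pairing GST-Six1 with His-tagged Eya2 (added as 5X mix: 250 nM and 500 nM) in 50 mM Tris pH 8.0, 300 mM NaCl, 1 mM TCEP. Glutathione donor and nickel acceptor beads; 1 h, 37 °C, dark.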
* marks the source's active call; other numbers are inactive results; u = inconclusive; x = not tested or not shown; [ ] = another dose, or the depositor's remark. This is a sample that favours compounds with a hit; in the whole collection about 1.1% have one here. Unless noted, no stated cut-off is given here; in the data, active means activity change below about -65%; inconclusive means mostly about -30% to -63%; inactive means weaker than that.

SMILES	Mito fusion act	MBNL1 CUG block	uPA generation	CtBP-E1A inh	Six1-Eya2 blk
O=C(CCN1C(=O)CC1c1ccco1)N1CCOCC1 (stereo not given)	x	x	x	0	9
O=C(/C=C/c1ccco1)Oc1ccc(C(=S)N2CCOCC2)cc1	-6%	u	0%	-93*	-89*
CC(C)NC(=O)C1(C)CCCN1C(=O)c1ccccc1Br (stereo not given)	x	x	x	3	6
Cc1ccc(C(=O)NN2C(=O)/C(=C/c3cccn3C)SC2=S)cc1	24%	u	-2%	u	-69*
CC(C)Cc1cc(C(=O)N2CCCC(C(=O)c3cc(F)ccc3F)C2)no1 (stereo not given)	11µM*	-7%	-2%	12	4
Cc1ccccc1N(C)S(=O)(=O)c1nnc(NC(=O)c2ccccc2F)s1	5.6µM*	5%	4%	-2	-3
S=C(NCCN1CCOCC1)N/N=C/c1ccccc1	-7%	9%	0%	3	10
COc1ccc(N(CC(=O)Nc2cc(C)ccc2C)S(=O)(=O)c2c(C)[nH]c(=O)[nH]c2=O)cc1	-4%	-2%	0%	-26	-9
CCN(c1ccccc1)S(=O)(=O)c1ccc(C(=O)N2CCN(c3ccccc3F)CC2)cc1	x	x	x	0	-1
Cc1cc(=O)[nH]c2c(N=Nc3ccc(O)cc3)c(N)nn12	1%	u	-13%	x	-77*
O=C(CNC(=O)c1ccc(F)cc1)N/N=C/c1cc(Br)ccc1OC(=O)/C=C/c1ccco1	6%	-1%	1%	u	-23
CCCCCCCC[n+]1cccc2c3ccccc3ccc21	-5%	u	0.89µM*	x	0
Cn1nnnc1Sc1ncnc2scc(-c3cccc(C(F)(F)F)c3)c12	x	x	8.9µM*	x	x
Cc1ncc(N=Nc2ccccc2Cl)c(-c2ccccc2)n1	5%	u	11%	-66*	-69*
O=C(Nc1cccc(-c2nn[nH]n2)c1)c1ccc(Br)s1	2%	22%	-27%	-69*	u
Cn1nnnc1Sc1ncnc2scc(-c3ccc(C#N)cc3)c12	-15%	x	u	x	x
CCOC(=O)CN(C(=O)CSc1nnc2c(n1)[nH]c1ccccc12)c1ccccc1	2%	15%	2%	u	u
CC(CC(=O)c1ccc(F)cc1)N1CCN(c2ccccc2)CC1 (stereo not given)	x	x	7%	11	-3
NC(=O)c1sc2nc3c(c(-c4ccco4)c2c1N)CCC3	0%	u	4%	-7	-71*
N#Cc1c(N)nc(SC2CCCCC2=O)c(C#N)c1-c1ccco1 (stereo not given)	x	x	-7%	u	-66*
O=C(NN=Cc1cccc2ccccc12)C1CC1	x	x	-3%	-2	-7
CCOc1ccccc1NC(=O)COn1nnc2ccc(Cl)cc21	11µM*	-1%	0%	4	0
COC(=O)[C@@]12C[C@@H](CC(=O)NCc3cccc4ccccc34)C(=O)N(Cc3ccco3)C1=CCC(C)(C)C2	x	x	x	2	-13
Cc1cc(Br)cn2c(Cc3cccc(F)c3)c(-c3ccc(Cl)cc3)nc12	x	x	x	11	3
O=C(CSc1nc2ccccc2o1)N1c2ccccc2Sc2ccccc21	13µM*	0%	2%	3	-14
SMILES	Mito fusion act	MBNL1 CUG block	uPA generation	CtBP-E1A inh	Six1-Eya2 blk
COc1cc2c(cc1NC(=O)CN(C)Cc1ccc(OC)c(OC)c1)oc1ccccc12	14µM*	-9%	u	-24	-21
Cc1ccc(C23OCCN2CCn2nc4ccccc4c23)cc1 (stereo not given)	-8%	x	14%	4	0
Oc1c(C(Nc2cccc(C(F)(F)F)c2)c2cccnc2)ccc2cccnc12 (stereo not given)	8%	x	-10%	-86*	-82*
CC(Sc1nnc(NC2CC2)s1)C(=O)Nc1ccc(N2CCOCC2)cc1 (stereo not given)	1%	x	0%	0	-1
CN(C(=O)Nc1ccc(Cl)c(Cl)c1)c1ccccc1C(=O)O	18µM*	1%[11.5 µM]	-2%	-6	3
COc1ccccc1NS(=O)(=O)c1ccc2oc(SCc3ccc(F)cc3)nc2c1	3%	x	2%	7	6
